Compounds without any hit were thinned out: in the full panel of roughly 83,000, 20% have a hit.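 Each cell line was grown in a 96-well plate and treated with one concentration of compound for 48 hours. Values below 10 were considered active.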 Values without a mark were called inactive. Calls of active or inactive are those of the source.

What all share (assay): NCI-60 one-dose screen, 48 h (100 = growth as untreated, 0 = no growth, -100 = all killed)
Holding throughout (details): 10 µM unless noted

Experiment [1] has as its system NCI-H23 lung.
The subject of experiment [2] is NCI-H226 lung.
Experiment [3] concerns NCI-H322M lung.
Experiment [4] concerns HOP-62 NSCLC.
The subject of experiment [5] is NCI-H460 lung.
Experiment [6] has as its system HOP-92 NSCLC.
Experiment [7] has as its system NCI-H522 lung.
Experiment [8] concerns A549/ATCC NSCLC.
In experiment [9] the test system is 786-0 renal.
In experiment [10] the test system is COLO 205 colon.
The subject of experiment [11] is DU-145 prostate.
Experiment [12] concerns K-562 leukemia.
Experiment [13] concerns MALME-3M melanoma.
Experiment [14] concerns MDA-MB-231 breast.
Experiment [15] deals with RXF 393 renal.
In experiment [16] the test system is SF-268 CNS.
The test system of experiment [17] is SF-295 CNS.
For experiment [18], the system named is SF-539 CNS.
Experiment [19] has as its system UACC-257 melanoma.
The test system of experiment [20] is M14 melanoma.

`CCC(C)C1NC(=O)c2nc(oc2-c2ccccc2)-c2csc(n2)-c2csc(n2)-c2nc(oc2C)-c2coc(n2)CNC(=O)C(C(C)CC)NC1=O` (stereo not given): the growth was -68.2% (active) in [1]; -55.8% (active) in experiment [2]; -98.9% (active) in experiment [3]; -57% (active) in [4]; -81.4% (active) in [5]; -83.3% (active) in experiment [6]. The growth in [7] is -74.7% (active); in experiment [8], -76.6% (active); in experiment [9] it was -73.1% (active); in [10], -77.3% (active); in experiment [11], -90.6% (active); in experiment [12] it was -66.3% (active). Besides, the growth in [13] was -84.9% (active); in experiment [14], -74.4% (active); in experiment [15] it was -72.5% (active); in experiment [16], -66.9% (active); in [17] it was -78.9% (active); in experiment [18], -80.5% (active). For the same molecule, the growth in [19] is -66.2% (active); in experiment [20] it was -85.2% (active).
In the case of `Nc1nc(N)c2c(n1)NC(c1sc(Cl)nc1Cl)CC(c1ccc3c(c1)OCO3)=N2` (stereo not given), the growth in experiment [1] was 39.9%; in [2] it was 82.7%; in [3], 72.6%; in experiment [4], 34.5%; in [5], 13.2%; in experiment [6] it was 56%. The growth in experiment [7] was -28.3% (active); in experiment [8], 36.4%; in [9], 38.1%; in experiment [10], 7.12% (active); in [11] it was 35.3%; in experiment [12], 16.9%. Besides, the growth was 28.8% in experiment [13]; 48.8% in experiment [14]; -1.6% (active) in [15]; 38.8% in [16]; 18.5% in experiment [17]; -14.9% (active) in experiment [18]. Further, the growth in experiment [19] was 39.2%; in experiment [20] it was 18.1%.
`Nc1cc2nc3ccccc3oc-2cc1=O`: the growth in experiment [1] was -33.2% (active); in experiment [2], 67.4%; in experiment [3], 108%; in [4] it was 25.4%; in [5] it was -28.7% (active); in experiment [6], 112%. Besides, the growth in experiment [7] is -16.5% (active); in [8], -42.4% (active); in experiment [9], 81.9%; in [10], -74.9% (active); in experiment [11], -97.1% (active); in experiment [12], 10.6%. Besides, the growth was -45.8% (active) in experiment [13]; 59.8% in experiment [14]; 81.1% in experiment [15]; 38.5% in [16]; -11.1% (active) in experiment [17]; -20% (active) in [18]. In addition, the results for the growth in experiment [19] and in [20] were 31.7% and -83.6% (active), respectively.
On to `CNCc1ccccc1CN(CC(=O)Nc1ccc2c(c1)CC1(C2)C(=O)Nc2ncccc21)C(=O)C(C)(C)C` (stereo not given), for which the growth in experiment [1] is 103%; in experiment [2], 95%; in experiment [3], 100%; in [4], 102%; in [5], 106%; in experiment [6] it was 104%. For the same molecule, the growth was 93.5% in experiment [7]; 103% in experiment [8]; 107% in experiment [9]; 102% in experiment [10]; 112% in experiment [11]; 107% in [12]. The growth in experiment [13] is 99.5%; in [14], 108%; in experiment [15], 126%; in experiment [16], 101%; in [17] it was 106%; in [18], 100%. Also, the growth in experiment [19] is 102%; in experiment [20], 98.7%.
On to `COc1ccc2cc(-c3nc(C)c(C(C)=O)c(-c4ccc(C)cc4)n3)ccc2c1`, for which the growth in experiment [1] was 89.2%; in experiment [2], 80.1%; in experiment [3], 87.5%; in experiment [4], 105%; in experiment [5], 92.6%; in experiment [6], 86.2%. Further, the growth in experiment [7] was 81.3%; in experiment [8], 92.4%; in experiment [9], 87.9%; in experiment [10] it was 102%; in experiment [11], 107%; in experiment [12], 125%. Also, the growth in experiment [13] is 91.2%; in experiment [14], 81%; in [15], 81.6%; in [16], 101%; in experiment [17], 99.6%; in experiment [18], 89.6%. The growth in experiment [19] is 101%; in experiment [20] it was 91.1%.
In the case of `CCCCn1cnc(-c2cc(-c3ccccc3)cc(C(F)(F)F)c2)n1`, the growth was 98.1% in [1]; 95.6% in experiment [2]; 99.8% in experiment [3]; 99.1% in experiment [4]; 99% in experiment [5]; 76% in experiment [6]. Further, the growth in experiment [7] is 93.8%; in experiment [8], 97.8%; in experiment [9], 103%; in experiment [10], 104%; in [11], 106%; in [12] it was 95.9%. Also, the growth in experiment [13] was 89.6%; in experiment [14], 106%; in experiment [15] it was 99.9%; in experiment [16], 104%; in [17], 102%; in experiment [18] it was 103%. The growth was 96.7% in experiment [19] and 98% in experiment [20].
As to `CC(=O)c1c(C)nc(-c2cc(C)cc(Cl)c2)nc1-c1cccc(Oc2ccccc2)c1`, the growth was 86% in [1]; 84% in experiment [2]; 91% in [3]; 76.2% in experiment [4]; 36.1% in experiment [5]; 38% in experiment [6]. Besides, the growth in experiment [7] is 59%; in experiment [8], 69.1%; in experiment [9], 70.3%; in experiment [10] it was 70.2%; in [11] it was 85.8%; in [12], 19.9%. Also, the growth in experiment [13] is 74.8%; in experiment [14] it was 55%; in experiment [15] it was 90.5%; in experiment [16] it was 71%; in experiment [17], 77.3%; in [18], 86%. In addition, the growth was 81.1% in experiment [19] and 31.7% in experiment [20].

(Values after PubChem BioAssay (NCI).)
